FMDV antiviral: foot and mouth disease virus antiviral activity; 410,000 compounds, 1.2% hits; FMDV antiviral cell-based qHTS; Potency, µM (series often up to 57.9 µM), inactives show top-dose activity change, negative = inhibition, most hits filed as inhibitors; calls by dose curve; tested in HEK293T cells; further: read-out not given here; potency means the concentration at half of the fitted maximal effect; nearly all actives have a fitted effect of over 45% in size
HCMV inh: inhibitors of human cytomegalovirus; HFF cells, HCMV-luciferase reporter, 72 h; hits give low values; 410,000 compounds, 4.5% hits; activity change, negative = inhibition, % at 57.5 µM; in the data active means activity change below about -60%; inconclusive means no clear call, values can overlap the other calls; inactive means above about -39%
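Human foreskin fibroblasts infected with luciferase-reporter HCMV at MOI 1 PFU/cell, compounds at two doses. Luciferase measured 72 h post infection; normalized to buffer-only basal and Salinomycin (10uM) controls.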
Vaccinia mCherry: inhibitors of vaccinia virus infection (mCherry reporter signal). 310,000 compounds, 0.63% hits. Vaccinia virus mCherry reporter infection, fluorescence. Potency, µM (doses to about 36.5 µM), for the others: at the top dose activity change, negative = inhibition, usual class: inhibitors; calls by dose curve; tested in A549 cells; further: potency means the concentration at half of the fitted maximal effect; nearly all actives have a fitted effect of over 35% in size
Vaccinia Venus: vaccinia inhibition (Venus reporter); Vaccinia virus Venus reporter expression, fluorescence; 330,000 compounds, 0.46% hits; Potency, µM (top dose mostly 36.5 µM), without a hit: at the top dose activity change, negative = inhibition, usual class: inhibitors; calls by dose curve; tested in A549 cells; further: potency means the concentration at half of the fitted maximal effect; nearly all actives have a fitted effect of over 30% in size
Lassa entry inh: Lassa virus entry inhibition; Lassa virus pseudotype entry inhibition, cell reporter; AID 540256; Potency, µM (doses to about 37.9 µM), for the others: top-dose activity change, negative = inhibition, actives largely listed as inhibitors; 300,000 compounds, 1.2% hits; calls by dose curve; tested in HEK293 cells; further: potency means the concentration at half of the fitted maximal effect; nearly all actives have a fitted effect of over 50% in size
Marburg entry inh: blocks Marburg virus binding to or entry into cells | Marburg virus pseudotyped entry inhibition, cell reporter | Potency, µM (highest dose often 37.8 µM), inactives show top-dose activity change, negative = inhibition, hits mostly inhibitors | 300,000 compounds, 1.8% hits | AID 540276; calls by dose curve; tested in HEK293 cells; further: potency means the concentration at half of the fitted maximal effect
The depositor's hits bear a star; i = inactive; ? = inconclusive; · = no result shown; + = active, no number; [ ] = remark or other dose. Shown are actives, neighbours in structure and some others; about 6.5% of the full set was active somewhere. On the % scale 0 is the no-effect control and ±100 the full control effect.

SMILES	FMDV antiviral	HCMV inh	Vaccinia mCherry	Vaccinia Venus	Lassa entry inh	Marburg entry inh
COC(=O)NCc1c(C)nn(-c2ccccc2)c1-n1cccc1	-6%	-31	-10%	-16%	-4%[46.1 µM]	21%[46.1 µM]
Cc1ccc(S(=O)(=O)N2[C@H](c3cccc(Cl)c3)CC(=O)[C@@H]3CN(S(=O)(=O)c4ccccc4C)[C@H](c4ccc(Cl)cc4)C[C@@H]32)cc1	?	-83*	-18%	-26%	·	·
CN1CCC2(CC1)CCN(C(=O)c1cccc(F)c1)CC2	-6%	·	·	·	·	·
O=C(Cc1ccc(Cl)cc1)NC1CCCCCC1	45%	13	i	-8%	?	5%
CC12CCC(=O)C=C1CCC1C2C(O)CC2(C)C1CCC21OCC1=O (stereo not given)	-5%	-92*	i	-6%	10%[46.1 µM]	?
CN1C(=O)C(C)(C(Nc2ccccc2)c2ccccc2)c2ccccc21 (stereo not given)	·	20	·	·	·	·
COC(=O)/C(C#N)=C/c1c(N2CCN(c3ccccc3)CC2)nc2ccccn2c1=O	11%	·	-4%	-5%	18%[46.1 µM]	-29%[46.1 µM]
Nc1cccc2c1C(=O)N(C(=O)c1ccco1)C2=O	-15%	0	i	-2%	16%[46.1 µM]	3%[46.1 µM]
Oc1ccc(N=Nc2n[nH]c(-c3ccc(Cl)cc3)n2)cc1	56%	-95*	·	·	·	2%
CCCOC(=O)c1ccc(Oc2c(-c3ccc(O)cc3O)n[nH]c2C)cc1	-8%	-77*	·	?	?	-10%
COc1cccc(CN(C)C(=O)CCN=C2NS(=O)(=O)c3ccccc32)c1OC	26%	-13	·	·	·	·
O=[N+]([O-])c1cc(S(=O)(=O)C(F)(F)F)ccc1Sc1nc2ccccc2[nH]1	?	-103*	-28%	-12%	?	?
O=C(CCn1c(=O)[nH]c2ccccc21)NCC1Cc2cc(Cl)cc(-c3ccncc3)c2O1 (stereo not given)	-9%	·	i	-17%	·	·
FC(F)(F)c1nc(N2CCCC2)ncc1-c1nnnn1-c1ccc(Cl)cc1	?	-65*	?	?	?	?
COC(=O)[C@]1(C)CC[C@@]2(C)CC[C@@]3(C)C4=CC=C5C(=CC(=O)C(O)=C5C)[C@@]4(C)CC[C@@]3(C)C2C1 (stereo not given in full)	10µM*	·	-17%	-27%	·	·
C=C(C)C1CC=C(C)/C(=N\NC(=S)Nc2ccc(C)cc2)C1 (stereo not given)	27%	-28	-11%	-28%	13µM*	?
CCCS(=O)(=O)NC(=O)C1(C)CCN(C(=O)c2cc(C)n(C(C)(C)C)n2)C1 (stereo not given)	-12%	36	5%	-8%	·	·
CCCN(CCC)CCCNC(=O)C1CCN(c2nc3ccc(CC)cc3s2)CC1	13%	-101*	-11%[7.34 µM]	-10%[7.34 µM]	8%[46.1 µM]	27%[46.1 µM]
Cc1ccc(NC(=O)c2cc(-c3cccs3)nc3ccccc23)c(C)c1	?	7	-11%	-2%	5%[46.1 µM]	?
CCOC(=O)c1cccc(NC(=O)Nc2cc(OC)ccc2OC)c1	?	?	-26%	?	16µM*	?
CN(C)CCN(Cc1ccco1)C(=O)c1oc2ccccc2c1NC(=O)c1ccccc1	-15%	-61*	-13%	-20%	-5%[46.1 µM]	·
COc1ccc(NC(=O)CSc2nc3c(oc4ccccc43)c(=O)n2Cc2ccco2)cc1Cl	7%	-98*	-3%[7.34 µM]	-8%[7.34 µM]	·	?
CN1N=C(C(F)(F)F)CC1=O	-3%	-8	0%	-2%	7%	12%[46.1 µM]
O=C1CC(C(=O)Nc2ccc(F)cc2)n2cnnc2N1 (stereo not given)	-8%	-71*	3%	-11%	-10%	4%[46.1 µM]
COc1cccc(-c2noc(-c3cc(C(C)C)[nH]n3)n2)c1OC	21%	45	-12%	-10%	11%[46.1 µM]	·
SMILES	FMDV antiviral	HCMV inh	Vaccinia mCherry	Vaccinia Venus	Lassa entry inh	Marburg entry inh
COc1cccc(NC(=O)COc2ccccc2C(=O)Nc2ccccc2)c1	·	·	-2%	-19%	·	·
O=C(NCCc1csc2nc(-c3ccc(F)cc3)nn12)c1ccco1	-20%	-7	-3%	-9%	6%[46.1 µM]	·
COc1ccc(-n2nc3c(N4CCCC(C(=O)NCc5ccccc5C)C4)nnc(C)c3c2C)cc1 (stereo not given)	-26%	-99*	?	?	6.3µM*	·
COc1ccc(C2/C(=C(\O)c3cccc(OC)c3)C(=O)C(=O)N2c2ccccn2)cc1 (stereo not given)	-21%	-107*	·	·	-4%	20%
COc1ccc(/C=C/C(=O)Nc2ccc3nc4n(c(=O)c3c2)CCCC4)cc1OC	-6%	-34	·	·	·	·
COc1ccc(Nc2ncc(C(=O)N3CCC4(CC3)OCCO4)c3ccccc23)cc1	-14%	-76*	·	-23%	-23%	13%
Cc1c(C)n(Cc2ccccc2)c2ccc(C(=O)NCc3ccccc3F)cc12	17%	+	-11%	-6%	-29%[46.1 µM]	·
Cc1ccc2cc(CN(CCN(C)C)C(=O)Nc3ccc(Cl)cc3)c(=O)[nH]c2c1	14%	-1	-25%	-14%	?	?
O=C(CSc1cccc(C(F)(F)F)c1)NCc1ccccc1	-11%	-73*	-9%	-12%	?	-2%
O=C(N/N=C/c1cc([N+](=O)[O-])ccc1Cl)c1cc(-c2ccccc2)nc2ccccc12	?	-35	·	·	·	·
CCOC(=O)[C@]12Cc3cc(OC)ccc3[C@H]1N(CC(=O)OC)C(=O)c1ccccc12	-18%	-11	4%	-4%	·	·
CC(=O)c1ccccc1OCC(O)CN1CCN(c2ccccn2)CC1 (stereo not given)	-16%	-35	-2%	-9%	4%[46.1 µM]	-5%[46.1 µM]
COc1cc(Cl)ccc1OCc1cc(C(=O)NCC(C)c2ccccc2)no1 (stereo not given)	-2%	-16	·	·	·	·
CC(C)(C)c1ccc(C(=O)N2CCN(C(=O)C3CCCCC3)CC2)cc1	?	-77*	?	-23%	?	10%
OC(c1ccccc1)(c1ccccc1)C1CCN(CCCOc2cccc(C(F)(F)F)c2)CC1	·	-66*	·	·	·	·
O=C(O)c1ccc(-c2ccccc2C(F)(F)F)o1	0%	-1	-10%	-7%	1%	25%
CCOc1ccccc1CNS(=O)(=O)c1ccc2[nH]c(=O)ccc2c1	-14%	6	2%	-1%	?	·
O=S(=O)(/C=C/C=C/S(=O)(=O)c1ccccc1)c1ccccc1	7.9µM*	-78*	?	14µM*	1µM*	?
O=C(c1ccccc1)N1c2nc(-c3ccco3)nn2C2(CCCCC2)[C@@H]2CCCC[C@@H]21	-7%	24	0%	-5%	19%[46.1 µM]	?
CN1CCc2c(n(C[C@H](O)CN3C(=O)c4ccccc4S3(=O)=O)c3ccccc23)C1=O	·	·	·	·	·	-20%
c1ccc(-c2cn3nc(-c4ccccc4)cnc3n2)cc1	5%	30	i	-12%	?	-4%
COc1ccccc1NC(=O)Cn1c(=O)n(Cc2cccs2)c(=O)c2cccnc21	-14%	-64*	-13%	-18%	·	3%[46.1 µM]
CC(C)c1nc2sc3c(SCC(=O)NCc4ccco4)ncnc3c2c2c1CCC2	?	12	·	14µM*	?	?
Cc1cccc(NC(=O)CSc2nc(C3CCCC3)nc3c2c(=O)n(C)c(=O)n3C)c1C	-13%	4	32%	-5%	11%[46.1 µM]	·
CCOC(=O)c1c(-n2c(C)cc(C=O)c2C)sc2c1CCCC2	0%	-23	·	·	9.2µM*	12µM*
COc1cc(=O)n2c(c1C(=O)NC(C)c1ccco1)CCN(C(=O)c1ccc3c(c1)OCCO3)CC2 (stereo not given)	-2%	·	-8%	-6%	·	·
N#Cc1cc(C(=O)c2cc(Cl)ccc2O)cn(-c2ccccc2)c1=O	-20%	-1	i	-15%	-4%	-17%
COc1ccc(CN2CCCC(Cn3cc(C(=O)N4CCCC4)nn3)C2)c(O)c1 (stereo not given)	-12%	·	-10%	-9%	·	·

Assay outcomes (PubChem)
